What all share (experiment): qHTS profiling for inhibitors of Plasmodium falciparum proliferation (AID 504749); note: nearly all actives have a fitted effect of over 60% in size
Common to all, as to settings: P. falciparum in erythrocytes, SYBR Green DNA, 72 h; series mostly up to 28.7 µM

Test [1] deals with CP211. The gist of the method: (§1)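 P. falciparum-infected erythrocytes (0.3% parasitemia, 2.5% hematocrit) incubated with compound 72 h at 37 C, 5% CO2. Parasite DNA detected by SYBR Green after lysis, overnight at room temperature; normalised to 0.29 uM artemisinin and DMSO.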
Test [2] has as its system CP215. The gist of the method: as §1
Test [3] relates to CP217. Summed up: as §1
The test system of test [4] is CP237. The gist of the method: as §1
Test [5] deals with CP238. Summed up: as §1
In test [6] the test system is CP247. Summed up:
as §1

Test [7] relates to CP250. Summed up:
as §1

Test [8] relates to CP252. Summed up: as §1
The test system of test [9] is CP256. The gist of the method:
as §1

Test [10] deals with CP260. The gist of the method:
as §1

The test system of test [11] is CP262. Summed up:
as §1

Test [12] deals with CP265. Summed up: as §1
Test [13] deals with CP266. The gist of the method:
as §1

The subject of test [14] is CP268. The gist of the method:
as §1

Test [15] deals with CP269. Summed up:
as §1

In test [16] the test system is CP286. The gist of the method: as §1
The subject of test [17] is CP291. Summed up:
as §1

Test [18] relates to CP297. The gist of the method: as §1
For test [19], the system named is CP305. The gist of the method: as §1
The test system of test [20] is CP315. Summed up: as §1

Results filed as inconclusive are left out. Activity calls are given as the source filed them. Calls come from the whole dose curve; as a rule, active = well fitted inhibition curve with a large enough effect; inconclusive = small, poorly fitted or top-dose-only effect; inactive = flat fitted curve, though single readings scatter.
Potency is the fitted concentration of half-maximal effect.

Take `S=P(N1CC1)(N1CC1)N1CC1`: the Potency entry in test [1], in test [2], in [3], in test [4], in [5] and in [6] was “inactive” in each case. In addition, the Potency result in test [7], in test [8], in [9], in test [10], in [11] and in test [12] was “inactive” in each case. Also, the Potency entry in [13], in [14], in test [15], in test [16], in [17] and in test [18] was “inactive” in each case. In addition, the Potency result in test [19] and in test [20] was “inactive” in each case.
`Nc1nc(N)c2nc(CNc3ccc(C(=O)NC(CCC(=O)O)C(=O)O)cc3)cnc2n1` (stereo unspecified): the Potency entry in test [1], in test [2], in test [3], in test [4], in test [5] and in test [6] was “inactive” in each case. The Potency result in [7], in test [8], in [9], in [10], in test [11] and in test [12] was “inactive” each time. For the same molecule, the Potency entry in [13], in test [14], in [15], in [16], in test [17] and in [18] was “inactive” in each case. Also, the Potency result in [19] and in test [20] was “inactive” in each case.
`Cc1cccc(Nc2ccncc2S(=O)(=O)NC(=O)NC(C)C)c1`: the Potency result in [1], in [2], in test [3], in test [4], in test [5] and in test [6] was “inactive” throughout. The Potency entry in [7], in test [8], in test [9], in test [10], in test [11] and in test [12] was “inactive” in each case. Moreover, the Potency result in test [13], in [14], in [15], in test [16], in test [17] and in [18] was “inactive” in each case. The Potency result in [19] and in test [20] was “inactive” in each case.
As to `COc1ccc2cc3[n+](cc2c1OC)CCc1cc2c(cc1-3)OCO2`, the Potency in test [1] is 0.757 µM (active); in test [2], 0.953 µM (active); in [3], 1.41 µM (active); in test [4], 1.26 µM (active); in test [5], 0.891 µM (active); in test [6], 3.16 µM (active). Besides, the Potency is 1.41 µM (active) in test [7]; 1.12 µM (active) in [8]; 0.282 µM (active) in test [9]; 0.891 µM (active) in test [10]; 0.757 µM (active) in [11]; 0.891 µM (active) in test [12]. Moreover, the Potency in [14] is 1.35 µM (active); in [15], 0.953 µM (active); in [16] it was 0.562 µM (active); in test [17] it was 1.51 µM (active); in test [18], 1.35 µM (active); in [19], 0.757 µM (active). Besides, in [20], the Potency was 1.07 µM (active).
Take `COc1cc(NS(=O)(=O)c2ccc(N)cc2)nc(OC)n1`: the Potency entry in [1], in test [2], in [3], in test [4], in test [5] and in [6] was “inactive” in each case. Also, the Potency result in test [7], in [8], in test [9], in test [10], in [11] and in [12] was “inactive” throughout. Further, the Potency result in [14], in test [15], in test [16], in test [17], in test [18] and in test [19] was “inactive” each time. Also, the Potency entry in test [20] is “inactive”.
For the molecule `NC(=O)c1cccnc1`, the Potency result in test [1], in [2], in test [3], in test [4], in [5] and in test [6] was “inactive” throughout. Besides, the Potency result in test [7], in [8], in [9], in [10], in test [11] and in [12] was “inactive” in each case. The Potency entry in test [14], in test [15], in test [16], in test [17], in [18] and in test [19] was “inactive” throughout. Further, in test [20], the Potency result was “inactive”.
Turning to `COC(=O)Nc1nc2ccc(Sc3ccccc3)cc2[nH]1`, the Potency entry in test [1], in test [2], in test [3], in test [4], in test [5] and in test [6] was “inactive” each time. The Potency entry in test [7], in test [8], in test [9], in [10], in test [11] and in test [12] was “inactive” in each case. In addition, the Potency entry in test [14], in [15], in test [16], in [17], in test [18] and in test [19] was “inactive” throughout. The Potency entry in [20] was “inactive”.
As for `CN1CCN(c2c(F)cc3c(=O)c(C(=O)O)cn4c3c2OCN4C)CC1`, the Potency entry in test [1], in [2], in [3], in test [4], in [5] and in test [6] was “inactive” in each case. For the same molecule, the Potency result in test [7], in test [8], in test [9], in test [10], in test [12] and in test [13] was “inactive” throughout. The Potency entry in test [14], in test [15], in [16], in test [17], in [18] and in test [19] was “inactive” each time. The Potency result in [20] is “inactive”.
In the case of `CCOc1cc(N)c(Cl)cc1C(=O)NCC1CN(Cc2ccc(F)cc2)CCO1` (stereo unspecified), the Potency in test [1] was 12 µM (active); in test [2], 10.7 µM (active); in test [3], 4.47 µM (active); in [4], 11.2 µM (active); in test [5] it was 11.2 µM (active); in [6] it was 7.08 µM (active). In addition, the Potency in test [7] is 5.62 µM (active); in [8], 10 µM (active); in test [9], 2.82 µM (active); in test [10], 11.2 µM (active); in test [11], 6.01 µM (active); in [12], 3.16 µM (active). The Potency in test [15] was 13.5 µM (active); in [16] it was 3.98 µM (active); in test [17], 12 µM (active); in test [19], 10.7 µM (active).
On to `Nc1nc(N)nc(-c2cc(Cl)ccc2Cl)n1`, for which the Potency entry in [1], in test [2], in test [3], in [4], in [5] and in [6] was “inactive” throughout. The Potency result in test [7], in test [8], in [9], in test [10], in test [11] and in test [12] was “inactive” throughout. In addition, the Potency result in test [14], in [15], in test [16], in test [17], in test [18] and in test [19] was “inactive” each time. Also, the Potency entry in test [20] is “inactive”.
For the molecule `CCOC(=O)c1ccc(OC(=O)CCCCCN=C(N)N)cc1`, the Potency entry in test [1], in test [2], in [3], in test [4], in [5] and in test [6] was “inactive” in each case. Besides, the Potency result in test [7], in test [8], in [9], in [11], in test [13] and in [14] was “inactive” in each case. Moreover, the Potency result in test [15], in test [16], in [17], in [18], in test [19] and in test [20] was “inactive” each time.
On to `O=c1cc(O)c(Cl)c[nH]1`, for which the Potency entry in [1], in test [2], in [3], in test [4], in [5] and in test [6] was “inactive” throughout. Also, the Potency entry in test [7], in test [8], in test [9], in [10], in test [11] and in test [12] was “inactive” throughout. The Potency entry in [14], in test [15], in test [16], in [17], in test [18] and in [19] was “inactive” in each case. Besides, the Potency entry in test [20] was “inactive”.
Consider `C[C@@H](NCCCc1cccc(C(F)(F)F)c1)c1cccc2ccccc12`, for which the Potency is 13.5 µM (active) in test [1]; 10.7 µM (active) in [2]; 7.94 µM (active) in [3]; 3.55 µM (active) in test [4]; 11.2 µM (active) in test [5]; 10 µM (active) in test [6]. The Potency is 8.91 µM (active) in test [8]; 4.47 µM (active) in test [10]; 11.2 µM (active) in [12]; 10.7 µM (active) in test [15]; 11.2 µM (active) in test [16]; 10.7 µM (active) in test [17]. For the same molecule, the Potency in [18] and in [19] was 13.5 µM (active) in each case. Further, the Potency result in [11] was “inactive”.
As for `Cc1cccc(N(C)C(=S)Oc2ccc3ccccc3c2)c1`, the Potency entry in [1], in test [2], in [3], in [4], in test [5] and in [6] was “inactive” each time. In addition, the Potency result in test [7], in test [8], in test [9], in test [10], in test [11] and in test [12] was “inactive” each time. Also, the Potency entry in [14], in [15], in test [16], in [17], in test [18] and in [19] was “inactive” throughout. The Potency entry in test [20] was “inactive”.

Values taken from PubChem BioAssay (NCATS).
